Results on 23 molecules are retold here after PubChem BioAssay (Tox21).

Each structure is given as a SMILES string. Several values for one entry are separate records, joined by “and”; a condition that tells them apart may be missing. Equal entries are not always repeated. Records with an inconclusive call do not appear. A structure can be active in one record and inactive in another. Activity calls are given as the source filed them. Calls follow the shape of the dose curve; as a rule, active = well fitted curve in the direction sought with a large enough effect in the repeat runs; inconclusive = weak or mixed curves; inactive = no such curve, though single readings can be large; an effect the other way counts as inactive or inconclusive.

Test [1] is described as follows: qHTS RealTime-Glo MT Cell Viability Assay in HepG2 cells - 40 hour (AID 1224870). Also: nearly all actives have a fitted effect of over 50% in size. In outline:
(§1)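 HepG2 cells (600/well) mixed with RealTime-Glo MT reagent, settled 5 h at 37 C/5% CO2 before compound addition. Nonlytic NanoLuc luminescence from viable-cell prosubstrate reduction read repeatedly during 40 h treatment at 37 C.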
In general terms: In qHTS, concentration-response curves come from the screen itself.

The nature of test [2]: A CellTox Green Cytotoxicity Assay to monitor cytotoxicity in HEK293 cells - 40 hour (AID 1224871). Also: nearly all actives have a fitted effect of over 45% in size. In outline:
(§2)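 Cells (HEK293, 600/well) and dye reagent are dispensed together. After 5 h at 37 C, 23 nL compound is pinned in. Plates stay at 37 C for 40 h with fluorescence read at 0h, 8h, 16h, 24h, 32h and 40h.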

Test [3] is described as follows: qHTS RealTime-Glo MT Cell Viability Assay in HEK293 cells - 16 hour (AID 1224872). Also: nearly all actives have a fitted effect of over 50% in size. A digest of the protocol:
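Quantitative high-throughput screen of the Tox21 10K library in HEK293: cells and RealTime-Glo reagents plated together, compound added at 5 h, luminescence monitored through 40 h at 37 C.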

Test [4] is described as follows: qHTS RealTime-Glo MT Cell Viability Assay in HEK293 cells - 40 hour (AID 1224874). Also: nearly all actives have a fitted effect of over 50% in size. The note with it: RealTime-Glo luminescence; max response: stronger effect = lower value. In outline:
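Real-time viability in HEK293: signal arises when living cells convert a prosubstrate for NanoLuc in the medium, so luminescence tracks viable cell number. Compound (23 nL, DMSO) added 5 h post-seeding; kinetic reads at 0–40 h, 37 C.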

The nature of test [5]: A CellTox Green Cytotoxicity Assay to monitor cytotoxicity in HEK293 cells - 24 hour (AID 1224875). Also: nearly all actives have a fitted effect of over 45% in size. In outline: as §2
Test [6] in a line: qHTS RealTime-Glo MT Cell Viability Assay in HepG2 cells - 32 hour (AID 1224877). Also: nearly all actives have a fitted effect of over 55% in size. A digest of the protocol: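 Compound treatment began 5 h after plating HepG2 cells (600/well) with NanoLuc luciferase and prosubstrate. Plates stayed at 37 C for 40 h; luminescence was captured at six time points, 0 h through 40 h.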
A short description of test [7]: A CellTox Green Cytotoxicity Assay to monitor cytotoxicity in HepG2 cells - 24 hour (AID 1224878). Also: nearly all actives have a fitted effect of over 45% in size. A digest of the protocol: (§3)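 Cells and non-lytic dye reagent are dispensed together (600 HepG2 cells/well) and incubated 5 h before DMSO compound transfer. Kinetic fluorescence is then recorded in the same wells during 40 h at 37 C.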
The nature of test [8]: A CellTox Green Cytotoxicity Assay to monitor cytotoxicity in HepG2 cells - 40 hour (AID 1224879). Also: nearly all actives have a fitted effect of over 40% in size. In outline:
as §3

Test [9] can be described thus: qHTS RealTime-Glo MT Cell Viability Assay in HepG2 cells - 8 hour (AID 1224873). Also: nearly all actives have a fitted effect of over 55% in size. A digest of the protocol: as §1
Test [10] in a line: A CellTox Green Cytotoxicity Assay to monitor cytotoxicity in HepG2 cells - 16 hour (AID 1224876). Also: nearly all actives have a fitted effect of over 45% in size. In outline:
as §3
% is scaled to controls: 0 for no effect and ±100 for the full control effect; potency is read from the fitted curve at half-maximal effect.

Regarding `c1ccc2sc(SSN3CCOCC3)nc2c1`, the Potency entry in [1] was “inactive and 54.9 µM (active)”; in test [2] it was 38.8 µM (active) and 49 µM (active); in test [3] it was 43.6 µM (active); in test [4], 19.5 µM (active) and 43.6 µM (active); in test [5] it was 38.8 µM (active); in [6], “inactive and 49 µM (active)”. Also, the Potency in test [7] is 54.9 µM (active); in [8], 54.8 µM (active) and 49 µM (active).

`c1ccc2c(c1)Oc1ccccc1S2`: the Potency entry in [1], in test [3], in test [9], in test [10], in test [6] and in [7] was “inactive” each time. For the same molecule, in test [8], the Potency result is “inactive”. The Potency in test [2] is 49.8 µM (active) and inactive. Moreover, the max response in [4] is -19.5% (inactive) and -6.23% (inactive).

Consider `CCC(C)c1ccccc1O` (stereo not drawn), for which the Potency result in test [1], in test [3], in [9], in test [10], in test [6] and in test [7] was “inactive” in each case. In addition, the results for the Potency in test [2] and in [8] were 34.4 µM (active) and 48.6 µM (active), respectively. Moreover, the max response in [4] is -13% (inactive) and 2.84% (inactive).

In the case of `S=C(NC1CCCCC1)NC1CCCCC1`, the Potency result in [1], in test [2], in [9], in test [5], in test [10] and in test [6] was “inactive” each time. Also, the Potency result in test [7] and in [8] was “inactive” in each case. The Potency in test [4] was 17 µM (active) and 21.9 µM (active).

In the case of `O=C(c1ccc(OCCN2CCCCC2)cc1)c1c(-c2ccc(O)cc2)sc2cc(O)ccc12`, the Potency is 54.9 µM (active) and inactive in [1]; 55 µM (active) and 54.9 µM (active) in [2]; 19.5 µM (active) and 21.9 µM (active) in test [3]; 17.4 µM (active) and 21.9 µM (active) and 23.9 µM (active) in [4]; 55 µM (active) and 54.9 µM (active) and inactive in [6]; 55 µM (active) and 54.9 µM (active) in [7]. Further, the Potency in test [8] is 49 µM (active) and 26.8 µM (active). For the same molecule, the Potency entry in test [9] and in test [10] was “inactive” throughout.

In the case of `Cc1ccc2c(n1)Oc1ccc(C(C)C(=O)OCC(=O)N(C)C)cc1C2` (stereo not drawn), the Potency entry in test [1], in [2], in [5], in test [10], in [6] and in test [7] was “inactive” throughout. For the same molecule, in [8], the Potency result is “inactive”. Also, the max response in test [4] is -20.9% (inactive) and -25.9% (inactive).

On to `Oc1ccc(O)cc1`, for which the Potency result in [1], in test [2], in test [9], in test [5], in [10] and in test [6] was “inactive” in each case. The Potency result in [7] and in test [8] was “inactive” each time.

Turning to `CN(C)CCC=C1c2ccccc2CCc2ccccc21`, the Potency result in [1] is “inactive and 54.9 µM (active)”; in test [10], 24.5 µM (active); in test [6], “inactive and 49 µM (active)”; in test [7], 38.9 µM (active) and 23.9 µM (active); in test [8], 55 µM (active) and 43.6 µM (active) and 26.8 µM (active). In addition, the Potency entry in test [2], in test [3], in [9] and in test [5] was “inactive” in each case.

With `CCC(C)OC(=O)c1ccc(O)cc1` (stereo not drawn), the Potency result in test [1], in test [2], in [9], in test [5], in test [10] and in test [6] was “inactive” throughout.

In the case of `CC(=O)c1ccccn1`, the Potency result in [1], in test [2], in test [3], in test [9], in [5] and in test [10] was “inactive” each time. The Potency result in test [6], in [7] and in [8] was “inactive” each time. The max response in test [4] is 3.52% (inactive) and 4.42% (inactive).

As to `COC(=O)Nc1nc2ccc(S(=O)c3ccccc3)cc2[nH]1` (stereo not drawn), the Potency result in test [1], in test [2], in [9], in test [5], in [10] and in test [6] was “inactive” throughout. In addition, the Potency in [3] is 1.34 µM (active); in test [4], 756 nM (active); in [7], “inactive and 10.7 µM (active)”; in [8], 0.848 µM (active).

Turning to `CC(=O)C1(C)CC2=C(CCCC2(C)C)CC1C` (stereo not drawn), the Potency entry in test [1], in test [3], in [9], in test [10], in test [6] and in [7] was “inactive” throughout. For the same molecule, the Potency entry in test [8] was “inactive”. Further, in test [2], the Potency was 41.6 µM (active). In addition, the max response in test [4] is -4.9% (inactive) and 2.42% (inactive).

In the case of `CCCCC(CC)COC(=O)c1ccc(N(C)C)cc1` (stereo not drawn), the Potency result in [1], in test [2], in test [3], in test [9], in test [5] and in test [10] was “inactive” in each case. The Potency entry in test [6], in [7] and in test [8] was “inactive” in each case. The max response in test [4] is -14.3% (inactive) and -13.1% (inactive) and -14.9% (inactive).

Consider `CCCCc1oc2ccccc2c1C(=O)c1cc(I)c(OCCN(CC)CC)c(I)c1`, for which the Potency is 39.2 µM (active) in test [1]; 44 µM (active) in [2]; 39.2 µM (active) and 21.3 µM (active) in [3]; 39.2 µM (active) in test [9]; 34.9 µM (active) and 23.9 µM (active) in [4]; 44 µM (active) in [10]. The Potency is 39.2 µM (active) and 23.9 µM (active) in test [6]; 39.2 µM (active) in [7]; 31.1 µM (active) and 26.8 µM (active) in [8].

Turning to `O=C(c1ccccc1)c1ccccc1O`, the Potency result in [1], in test [3], in test [9], in test [5], in test [10] and in test [6] was “inactive” in each case. In addition, the Potency result in test [7] and in test [8] was “inactive” in each case. The max response in [4] is -15.9% (inactive) and -14.9% (inactive).

On to `Cn1cnc([N+](=O)[O-])c1Sc1ncnc2nc[nH]c12`, for which the Potency result in test [1], in [9], in test [10], in [6] and in test [7] was “inactive” throughout. Moreover, the Potency in test [2] was 34.5 µM (active) and inactive; in test [4], 20.5 µM (active) and 21.3 µM (active); in test [8], 54.5 µM (active) and inactive.

Consider `Nc1ccccc1N`, for which the Potency result in [1], in [9] and in test [6] was “inactive” each time. Moreover, the Potency was 50.1 µM (active) in [2]; 50.1 µM (active) in test [5]; 56.2 µM (active) and inactive in [10]; 56.2 µM (active) and inactive in test [7]; 28.2 µM (active) in test [8]. Besides, in test [4], the max response was -5.16% (inactive).

In the case of `COc1c(Cl)c(Cl)c(Cl)c(Cl)c1Cl`, the Potency result in test [1], in [2], in test [3], in test [9], in test [5] and in test [10] was “inactive” in each case. In addition, the Potency result in [6], in test [7] and in test [8] was “inactive” throughout. For the same molecule, the max response in test [4] is -6.1% (inactive) and 5.51% (inactive).

Turning to `CCCCOCCOCCOCCO`, the Potency entry in test [1], in [2], in test [3], in test [9], in test [5] and in test [10] was “inactive” in each case. Moreover, the Potency entry in [6], in test [7] and in [8] was “inactive” in each case. Also, the max response in [4] was 3.72% (inactive) and 4.47% (inactive).

As to `CN(C)CCN(Cc1cccs1)c1ccccn1`, the Potency entry in test [1], in test [2], in test [3], in test [9], in test [5] and in test [10] was “inactive” each time. The Potency result in test [6], in [7] and in [8] was “inactive” throughout. For the same molecule, in [4], the max response is -22.8% (inactive) and -7.6% (inactive).

`CC(C(=O)O)c1cccc(C(=O)c2ccccc2)c1` (stereo not drawn): the Potency entry in test [1], in test [2], in test [3], in test [9], in test [5] and in test [10] was “inactive” each time. Besides, the Potency result in [6], in test [7] and in [8] was “inactive” in each case. Besides, the max response in test [4] was 9.55% (inactive) and 2.14% (inactive).

For `C[C@]12CC[C@H]3[C@@H](CCC4=CC(=O)CC[C@@]43C)[C@@H]1CC[C@@H]2C(=O)CO`, the Potency result in [1], in test [2], in test [9], in [5], in [10] and in test [6] was “inactive” throughout. Also, the Potency entry in test [7] and in test [8] was “inactive” in each case. Further, the Potency in test [4] was 38900 nM (active).

Turning to `C#C[C@]1(O)CC[C@H]2[C@@H]3CCC4=Cc5oncc5C[C@]4(C)[C@H]3CC[C@@]21C`, the Potency in test [2] was 49 µM (active). In addition, the Potency result in [5], in [10], in [7] and in test [8] was “inactive” in each case.
